Rows were chosen to be rich in hits. Some 3.8% of all compounds tested hit in one or more screens of this group.
esBAF inh – blocks esBAF chromatin remodeling in mouse ES cells. reporter increase, % at 12.5 µM. 350,000 compounds, 2% hits. Bmi1-luciferase knock-in reporter, 24 h; 100% = twice the neutral-well signal; in the data active means activation above about 40%;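 further: 0% = median of the plate's neutral control wells and 100% = double that signal; a rise in the Bmi1 reporter signal indicates esBAF inhibition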
HSF1 inh – HSF1 inhibition | NIH3T3-HGL HSE-luciferase, MG132-induced, luminescence 8 h; stronger effect = lower value | activity change, negative = inhibition, % at 7.5 µM (by protocol) | 300,000 compounds, 0.77% hits | AID 2098;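 active means more than half of replicate wells show activity change below -50%, luminescence cut by over half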;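 further: luciferase reports HSF-1 transcriptional activity via heat shock element; 0% = median of DMSO wells and -100% = zero luminescence signal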
MITF act – increases MITF-driven TRPM1 promoter luciferase signal; SK-MEL-5 TRPM1-promoter luciferase, 24 h; % of positive control, neutral wells = 0; 300,000 compounds, 0.75% hits; activation, % at 12.5 µM;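 active means mean activation of at least 80% with every replicate also reaching 80%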;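 further: 0% = neutral control wells and 100% = parthenolide positive control wells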
Wnt act – activators of Wnt/beta-catenin signaling; Wnt/beta-catenin reporter cell assay, activator, plate reader; activation, % at 9.35 µM; 300,000 compounds, 1.2% hits; AID 743398; in the data active means activation above about 30%, passing the limit was not always enough;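 further: 0% = neutral control wells and 100% = positive control wells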
HSF-1 act – increases HSF-1 driven luciferase reporter signal. NIH3T3-HGL HSF-1 luciferase reporter, MG132, 8 h; 100% = twice DMSO control signal. activation, % at 9 µM. 300,000 compounds, 1.7% hits. AID 504408;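 active means mean replicate activation of at least 50% with a set share of replicates each reaching 50%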;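 further: 0% = median of the neutral control wells and 100% = twice that signal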
An asterisk follows results filed as active; ? = inconclusive; . = no result given.

SMILES	esBAF inh	HSF1 inh	MITF act	Wnt act	HSF-1 act
O=C(CCc1c[nH]c2ccccc12)NCCc1ccccc1	5.8	4.2	12.8	1.7	29.5
CCN(CC(=O)Nc1ccc(NC(C)=O)cc1)Cc1c(O)ccc2cc(Br)ccc12	-3.6	100.9	3.3	-0.4	127.1*
O=C(NC1CCCC1)[C@H]1[C@H](CO)[C@H]2Cn3c(ccc(-c4ccncc4)c3=O)[C@H]2N1CC1CC1	0.6	.	.	.	.
CSc1ccccc1NC(=O)COc1ccc(Cl)cc1Cl	47.4*	19.7	13.3	.	30.3
C[C@@H]1CN([C@H](C)CO)C(=O)c2cc(-c3ccccc3F)cnc2O[C@H]1CN(C)C(=O)C1CCC1	-1.7	.	.	.	.
CCNC(=O)[C@H]1[C@H](CO)[C@H]2Cn3c(ccc(-c4ccccc4)c3=O)[C@@H]1N2C(=O)c1ccccn1	-3.2	.	.	.	.
Cc1ccc(NC(=O)Nc2cccc(C)n2)cc1	4.3	23.5	75.6	40.2*	21.1
Fc1ccc(Nc2nc(-c3ccncc3)cs2)cc1	.	6.0	84.1*	27.5	4.2
O=c1oc(Nc2cccc(Cl)c2)nc2ccccc12	.	25.4	38.4	12.0	67.2*
COc1ccc(C2=NN(c3ccccc3)C(c3ccc(OC)c(OC)c3)C2)cc1 (stereo unspecified)	46.5*	38.7	84.3*	5.1	70.5*
COc1cc(NC(=O)C(C)C)ccc1NC(=O)c1cc2ccccc2o1	60.0*	29.6	83.9*	12.5	49.0
O=C(c1cc2c(ccc3ccccc32)o1)N1CCCCC1	-19.3	42.1	31.5	38.1*	37.0
C[C@H](CO)N1C[C@H](C)[C@H](CN(C)C(=O)Cc2ccccc2)OCCCC[C@H](C)Oc2ccc(NC(=O)Nc3ccc4c(c3)OCO4)cc2C1=O	4.9	.	.	.	.
O=C(Cn1cc(SCc2ccccc2Cl)c2ccccc21)N1CCOCC1	82.2*	28.9	28.1	.	44.3
C[C@H](CO)N1C[C@H](C)[C@@H](CN(C)Cc2ccccc2)Oc2ncc(-c3ccccc3)cc2C1=O	-2.3	.	.	.	.
CC(=O)c1sc(NC(=O)Cc2c(F)cccc2Cl)nc1C	-8.0	6.0	-13.4	6.6	2.8
CCc1cc(=O)[nH]c(SCCc2ccccc2)n1	3.8	6.9	-21.4	.	17.3
CCOC(=O)CC(NC(=O)C1c2ccccc2Oc2ccccc21)c1ccccc1Cl (stereo unspecified)	.	48.8	4.2	-1.5	102.2*
CCOC(=O)C[C@H]1c2cc(F)ccc2S(=O)(=O)N1c1cccc(OC)c1	-3.0	7.0	-2.5	1.5	13.7
c1ccc(-c2ccc3sccc3n2)cc1	.	22.5	115.5*	48.0*	15.6
Cc1cc(NC(=S)NC(=O)CC(C)C)ccc1Br	57.9*	7.2	57.3	8.6	13.1
COc1ccc(-c2cn(CC[C@H]3CC[C@H](NC(=O)NC(C)C)[C@H](CO)O3)nn2)cc1	8.0	.	.	.	.
O=C(Nc1ccc(NC(=O)c2ccc([N+](=O)[O-])o2)cc1Cl)c1ccco1	.	120.7	-24.5	-1.9	161.5*
Cc1ccnc(Sc2ccc([N+](=O)[O-])cc2[N+](=O)[O-])n1	-1.9	96.5	-24.8	.	130.9*
CC(=O)N(C)C[C@H]1Oc2ncc(-c3ccccc3C)cc2C(=O)N([C@@H](C)CO)C[C@@H]1C	3.1	.	.	.	.
SMILES	esBAF inh	HSF1 inh	MITF act	Wnt act	HSF-1 act
Cc1ccc(S(=O)(=O)N[C@H]2CC[C@@H](CCn3cc(C4CC4)nn3)O[C@H]2CO)cc1	-2.1	.	.	.	.
C[C@@H]1CN([C@@H](C)CO)C(=O)c2cc(-c3ccccc3)cnc2O[C@@H]1CN(C)C(=O)c1ccccn1	-0.3	.	.	.	.
COc1cc(NC(=O)c2cc3ccccc3o2)c(OC)cc1Br	1.3	-15.2	-5.9	.	-12.0
COc1ccc(CN(C)Cc2c(O)ccc3ccccc23)cc1	-6.1	195.2	-3.3	-2.9	218.6*
Cc1cc(/C=N\NC(=O)c2cccs2)c(C)n1-c1ccc2ncccc2c1	72.4*	-10.1	71.6	1.5	6.8
O=C(CNC(=O)c1cn2ccccc2n1)Nc1ccc(F)c(F)c1	.	17.9	77.8	34.5*	28.3
COc1ccccc1NC(=O)c1cc2ccccc2o1	71.9*	19.5	35.5	.	47.5
CC(C)CC#Cc1cnc2c(c1)C(=O)N([C@@H](C)CO)C[C@@H](C)[C@H](CN(C)C(=O)Nc1ccccc1F)O2	5.4	.	.	.	.
C[C@H](CO)N1C[C@H](C)[C@@H](CN(C)Cc2ccc3c(c2)OCO3)Oc2ccc(NC(=O)Nc3ccccc3)cc2CC1=O	-4.7	.	.	.	.
CC(C)c1ccc(NC(=O)N2CCOCC2)cc1	44.8*	-3.7	.	3.4	2.9
Cc1nn(C)cc1NC(=O)C[C@@H]1CC[C@H]2[C@H](COc3ccc(NC(=O)C(C)C)cc3C(=O)N2C)O1	-0.8	.	.	.	.
C[C@@H]1CN([C@@H](C)CO)C(=O)c2cc(NC(=O)NC3CCCCC3)ccc2O[C@H]1CN(C)C(=O)Nc1ccccc1	11.8	.	.	.	.
CC(C)NC(=O)N[C@@H]1CC[C@@H](CCNC(=O)C2CCC2)O[C@@H]1CO	2.4	.	.	.	.
C[C@@H]1CN([C@@H](C)CO)C(=O)c2cccc(NS(=O)(=O)c3ccc(Cl)cc3)c2O[C@H]1CN(C)C(=O)Nc1ccccc1	-1.6	.	.	.	.
Cc1c(N/C=C/C(=O)c2ccc(Cl)cc2)c(=O)n(-c2ccccc2)n1C	14.4	0.6	0.5	0.9	6.0
CO[C@H]1CN(C)C(=O)c2ccc(NS(=O)(=O)c3ccc(C)cc3)cc2OC[C@@H](C)N(C(=O)NC(C)C)C[C@@H]1C	-3.7	.	.	.	.
CO[C@@H]1CN(C)C(=O)c2cc(NC(=O)Nc3c(C)noc3C)ccc2OC[C@H](C)N(CC2CC2)C[C@H]1C	-2.1	.	.	.	.
O=C(N[C@@H]1CC[C@H](CCNS(=O)(=O)c2ccc(F)cc2)O[C@H]1CO)C1CC1	3.5	.	.	.	.
CCN(CC)c1ccc(NC(=O)c2cc3ccccc3o2)c(C)c1	45.3*	22.1	47.4	.	7.1
C[C@H]1CCC(=O)N(CCSc2ccc(Br)cc2)CC1	53.3*	.	76.9	28.3	.
Clc1nnc(N/N=C/c2ccccc2)c2ccccc12	39.2	20.6	14.9	.	23.1
Cn1c(=O)c2c(nc(Oc3ccc(-c4ccccc4)cc3)n2C)n(C)c1=O	47.6*	-12.8	4.9	-1.0	-5.9
O=C(Nc1ccc(Cl)cc1)Nc1ccc(Cl)c(Cl)c1	.	.	.	1.2	.
NC(=O)CSCc1cccc(Br)c1	.	-1.0	-1.7	.	-3.4
CCCCN(C)CCCNC(=O)CS(=O)Cc1nc(-c2ccc(OC)c(OC)c2)oc1C (stereo unspecified)	-3.9	-9.8	.	-7.9	35.9
c1ccc(Nc2ccccn2)cc1	1.6	6.2	.	0.7	-3.0
CC(C)C#Cc1cnc2c(c1)C(=O)N([C@H](C)CO)C[C@@H](C)[C@H](CN(C)Cc1ccc3c(c1)OCO3)O2	-0.4	.	.	.	.
O=C(Nc1cccc(Cl)c1)N[C@H]1CC[C@@H](CCNC(=O)C2CCCCC2)O[C@@H]1CO	-3.6	.	.	.	.
Cc1ccc2nc3ccc(N4CCCC4)nn3c(=O)c2c1	38.9	14.1	93.7*	.	21.3
O=C1Nc2ccccc2/C1=C/c1cnc(-c2ccccc2)[nH]1	?	34.6	.	41.3*	64.3*
